Results filed as inconclusive are left out. Values without a mark were called inactive. Activity calls are given as the source filed them. The call rests on the fitted dose curve; in most records, active means well fitted inhibition curve with a large enough effect; inconclusive means small, poorly fitted or top-dose-only effect; inactive means no such curve, though single readings can be large or run the other way.
Potency means the concentration at half of the fitted maximal effect.

This test can be described thus: Acumen qHTS Assay for Inhibitors of the mTORC1 Signaling Pathway in WT MEF Cells: Hit Validation. Further: nearly all actives have a fitted effect of over 60% in size.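 On activity change, negative = inhibition: percent of cells above a cutoff set by 7.5 nM rapamycin treated wells.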 To be noted: Acumen imaging; series mostly up to 37.3 µM; activity change, negative = inhibition: at the top concentration. From the text:
The mammalian target of rapamycin (mTOR) is an intracellular serine/threonine kinase Aberrant regulation of mTOR signaling plays a causative role in a number of human diseases, including cancer, benign tumors such as lymphangioleiomyomatosis (LAM) and Tuberous Sclerosis Complex (TSC), and metabolic diseases such as diabetes and obesity. This project aims to identify inhibitors of ribosomal protein S6 (rpS6) phosphorylation. The phosphorylation of rpS6 is a key event downstream of mTOR activation. The assay uses a phospho-specific antibody of phospho-rpS6 to detect inhibitors of mTOR activation. Mutations in the Tsc1 and Tsc2 genes are the underlying genetic lesions responsible for TSC, causing constitutive activation of the mTORC1 pathway and leading to profound effects on cell metabolism. Aberrant metabolism in cancer has recently received significant attention as a target to develop therapeutic agents in the treatment of cancer.1 As Tsc2-/- cells have lost the ability to respond to energy and growth factor deprivation, these cells are unable to properly down regulate cellular biosynthetic processes in response to metabolic stress, and are thus extremely sensitive to glucose deprivation-induced death.2 A central goal of this project is to explore the unique cell survival and metabolic properties of cells with Tsc1 or Tsc2 by screening for compounds that selectively target the Tsc2-/- MEFs by screening both Tsc2-/- and WT MEF cell lines. We hope to better understand these aspects of TSC physiology in order to exploit them for therapeutic benefit.
NIH Molecular Libraries Probe Production Centers Network [MLPCN]
NIH Chemical Genomics Center [NCGC]
Assay Submitter (PI): Blenis, John; Harvard University
For quantitative high throughput analysis of mTORC1 signaling, we developed a cell-based assay for immuno-fluorescence based detection of rpS6 phosphorylation on the Acumen Explorer that will be used a platform for the primary small molecule screen. Mouse embryonic fibroblasts (MEFs) are cultured in 1536-well plates using DMEM + 10% FBS. Twenty-four hrs after plating, test compounds (solubilized in DMSO) are delivered and incubated with the cells for 24 hrs at 37 degree Celsius. Following the incubation, media with compound is aspirated and the cells are fixed in 4% paraformaldehyde (PFA) containing PBS + 0.2% TX-100. Next, PFA is aspirated, cells are washed two times with PBS plus 0.2% TX-100 and the cells are blocked for 1 hr at room temperature (blocking buffer: LiCOR Blocking Buffer plus 0.2% TX-100). This is followed by aspiration and staining with Alexa-488 conjugated-phospho-rpS6 Ser235/236 antibody for 2 hours at room temperature (Cell Signaling Technology # 4803, 1:50 dilution in blocking buffer). Cells are washed two times with PBS plus 0.2% TX-100, and stained with 10 uM propidium iodide (PI) for 20-25 minutes for cell number measurement (1:500 dilution of Hoescht staining is also added for IN Cell imaging). The plates are scanned on the Acumen Explorer laser scanning instrument (TTP Labtech) using the 488nm laser for simultaneous excitation of the Alexa-488 and PI. […] Fluorescence emission from the PI stain is selected using a 575-640 nm band pass filter. The normalized phospho-S6 staining is calculated as the ratio of the integrated Alexa 488 intensity divided by the integrated PI intensity for the single concentration rapamycin control (7.5 nM) and DMSO columns. […] Inhibition of the pathway is defined based on the normalized phospho-S6 intensity in rapamycin treated cells. Active cells are defined as those with a normalized phospho-S6 staining above this threshold, and each treatment is reported as the % positive cells in the well, where thresholds are defined by selecting wells with the highest and lowest signal and differentiating between the % non-active and % active populations. In addition to the pathway specific phospho-S6 endpoint, the number of PI stained cells from the Acumen is recorded as a measure of cell viability. […]
With `CCN(CC)C(=O)c1ccc(NC(=O)CCn2nc(-c3ccc(C)cc3)c3ccccc3c2=O)cc1`, the “activity change, negative = inhibition” value is 33.8%.

For the compound `Cc1ccccc1-n1c(/C=C/c2ccccc2F)nc2ccccc2c1=O`, the “activity change, negative = inhibition” value is 14.5%.

`Cc1ccc(-n2c(/C=C/c3ccc(Br)s3)nc3ccccc3c2=O)cc1C`: the “activity change, negative = inhibition” value is -27.4%.

Take `CCOc1ccc(CN(CCc2ccc3c(c2)OCO3)Cc2ccc(C)cc2)cc1`: the “activity change, negative = inhibition” value was -17.6%.

As to `Cc1cccc(CN2CCc3nc(N4CCN(c5ccccn5)CC4)ncc3C2)c1`, the “activity change, negative = inhibition” value is 21.3%.

With `CCCOC(=O)c1c(C)oc2c1cc(NS(=O)(=O)c1ccc(OCC)cc1)c1ccccc12`, the Potency was 656 nM (active).

With `CCOc1ccc(N(C(C)C(=O)Nc2cc(Cl)ccc2OC)S(C)(=O)=O)cc1` (stereo not drawn), the Potency was 3690 nM (active).

In the case of `CN[C@@H]1C[C@@]2(C)O[C@@H]([C@@H]1OC)n1c3ccccc3c3c4c(c5c6ccccc6n2c5c31)C(=O)NC4`, the Potency is 32.5 nM (active).

For the compound `Cc1ccccc1-c1nc(CN2C(=O)CN=C(c3ccccc3)c3ccccc32)c(C)o1`, the “activity change, negative = inhibition” value was -21.4%.

For the compound `Cc1ccccc1-n1c(/C=C/c2c(C)[nH]c3ccccc23)nc2ccccc2c1=O`, the Potency was 1850 nM (active).

As for `CCOc1ccc(NC(=O)CSc2oc(-c3ccccc3)nc2S(=O)(=O)c2ccc(Cl)cc2)cc1`, the Potency was 3690 nM (active).

Regarding `CCN(CC)CCSc1nc2ccccc2c(=O)n1-c1ccc(Cl)cc1`, the “activity change, negative = inhibition” value is 0.87%.

As for `O=C(Nc1ccon1)c1cccn(Cc2cccc(Cl)c2)c1=O`, the “activity change, negative = inhibition” value was 3.6%.

The values are drawn from PubChem BioAssay AID651789 (National Center for Advancing Translational Sciences (NCATS), 2012).
